Only some compounds are listed: those with a hit (about 3.3% of all), similar ones and a draw of the others.
H9c2 protect = modulators protecting cardiomyocytes from myocardial damage. AID 588492. H9c2 cardiomyocytes, H2O2 injury protection, ATPLite, 2 h. protection from H2O2 cell death, % at 20 µM. hit rate 0.63% among 360,000;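 active = compounds giving at least 50% protection of heart cells from peroxide-induced death in the single-dose screen, raw or plate-pattern-corrected value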;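 also: 0% = DMSO wells with peroxide and 100% = DMSO wells without peroxide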
Calb FLC = affects C. albicans growth with fluconazole; C. albicans CaCi-2 (fluconazole-resistant clinical isolate) + fluconazole, Alamar Blue growth, 48 h; growth inhibition, % (concentration not given with the values); hit rate 0.57% among 300,000; AID 1979;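 active = growth inhibition above about 58% in most replicates, limit read from the data, passing the limit was not always enough; inconclusive = exactly half the replicates above a set limit; inactive = most replicates below a set limit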;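 also: all wells also contain fluconazole at 8 µg/ml as a sub-toxic cotreatment; 0% = median of DMSO wells and 100% = median of geldanamycin control wells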
Cl transport mod = KCC2 (human) Cl- transport modulation. KCC2 cells, thallium flux FluoZin-2 fluorescence. B-score of Tl+ flux slope (higher = more flux/activation; lower = inhibition) at 10 µM. hit rate 2.2% among 190,000. AID 1456;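 active = thallium flux slope and its plate-corrected score both differing from the plate sample mean at a set confidence after two filtering rounds, in either direction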;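 also: slope of fluorescence scaled to starting intensity during 10 to 20 s after thallium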
PHOSPHO1 inh = PHOSPHO1 (human) inhibition; Q8TCT1; recombinant PHOSPHO1, absorbance phosphatase assay; inhibition, % at 13.3 µM; hit rate 1.1% among 290,000; in the data active = inhibition above about 60%
Target sequence (Q8TCT1 whole entry, looked up): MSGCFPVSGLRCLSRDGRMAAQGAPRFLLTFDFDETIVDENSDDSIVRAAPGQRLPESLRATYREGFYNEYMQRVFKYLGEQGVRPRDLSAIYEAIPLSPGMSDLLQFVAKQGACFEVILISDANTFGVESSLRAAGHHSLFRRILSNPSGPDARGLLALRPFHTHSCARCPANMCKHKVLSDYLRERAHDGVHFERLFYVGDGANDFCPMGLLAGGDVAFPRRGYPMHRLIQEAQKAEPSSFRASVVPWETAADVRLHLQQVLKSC
Efflux pump mplx = inhibitors of Candida antifungal efflux pumps expressed in yeast | S. cerevisiae Candida pump triplex, Nile Red efflux | inhibition, % at 10 µM | hit rate 0.44% among 330,000 | AID 485275;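 active = plate passing quality check with inhibition over a set limit, or well fluorescence over plate mean plus 4 SD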;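 also: Nile Red retained in pooled yeast measured as flow cytometry median fluorescence; 0% = buffer negative control and 100% = Enniatin B positive control; higher means more Nile Red kept so more efflux inhibition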
Numbers without * were called inactive; i = inactive; ? = inconclusive; / = not tested or not shown; ! = not confirmed by another sample.

SMILES | H9c2 protect | Calb FLC | Cl transport mod | PHOSPHO1 inh | Efflux pump mplx
Cc1ccc(N=c2ssnc2Cl)cc1 | -20 | 3 | 0.71 | 101* | 0
CC/C(=N/Nc1cccc(Cl)c1)c1cnnc(SC)n1 | -14 | -1 | 0.42 | -3 | 0
CCN(CC)C(=O)C(=O)Nc1cc(C(F)(F)F)ccc1Cl | -10 | -24 | / | 75* | 0
Cc1cccc(NNC(=O)C(=O)NNc2cccc(C)c2)c1 | 0 | 100* | / | 47 | 0
Cc1cc(C)c(-c2cc(NC(=O)COC(=O)c3ccc(C#N)cc3)n(-c3ccccc3)n2)cc1C | -2 | 77* | 0.35 | -11 | 0
CCOc1ccc(C2CC(=O)c3c([nH]c(C(=O)OC)c3C)C2)cc1OC (centres undefined) | 8 | -2 | / | -7 | 0
CC(=O)c1ccc(N2CCN(C(=O)C3CCCN(c4ncnc5c4nc4n5CCCCC4)C3)CC2)cc1 (centres undefined) | 55* | 37 | / | 38 | 1
COc1ccccc1CN(C(=O)CNC(=O)c1ccco1)C(C(=O)NCC1CCCO1)c1ccccc1 (centres undefined) | 68* | -5 | / | 26 | 0
COc1ccc(S(=O)(=O)NCc2cccnc2)c(Cl)c1Cl | -2 | / | / | / | /
COc1cc(/C=C2\Oc3cc(O)ccc3C2=O)ccc1O | -7 | 0 | i | 13 | 0
Cc1ccc2nsnc2c1NC(=S)NC(=O)c1ccco1 | -4 | 20 | 9.3* | -12 | 1
CC(C)OP(=O)(c1ccc(N(C)C)cc1)C(O)c1ccccc1 (centres undefined) | -4 | 98* | -0.12 | 17 | 0
O=C(CN1CCN(Cc2ccc3c(c2)OCO3)CC1)c1c[nH]c2ccccc12 | -5 | -3 | 1.2 | 84* | 0
CCOCC(=O)Nc1cc(S(=O)(=O)N2CCOCC2)ccc1N1CCCCC1 | -6 | 14 | 0.54 | 75* | 0
CCOP(=O)(NC(c1ccccc1)c1nc2ccccc2[nH]c1=O)OCC (centres undefined) | -3 | -2 | / | 61* | 0
O=C(N/N=C/c1ccccc1O)C1SCCCS1 | 70* | 4 | 0.041 | 24 | 1
O=C(Cn1nc(C(F)F)cc1C(F)F)NNC(=S)Nc1ccc(F)cc1 | -5 | 4 | 0.18 | 73* | 0
O=C1C2C3CCC(C3)C2C(=O)N1c1ccc(OS(=O)(=O)c2ccccc2)cc1 (centres undefined) | -5 | 0 | 1.6 | 60* | 0
COc1cc(-c2ccc3c(=O)c4ccccc4n(C)c3c2)cc(OC)c1OC | 88* | -3 | / | 25 | 0
Cn1c(N)c(C(=O)CSc2nnc(C3CC3)n2Cc2ccccc2)c(=O)n(C)c1=O | 8 | / | / | / | -1
Oc1ccccc1-c1n[nH]c(=S)n1Cc1ccccc1 | -5 | -9 | / | / | 0
Brc1cc2c(cc1/C=N/Nc1nc(N3CCCC3)nc(N3CCOCC3)n1)OCO2 | 63* | -27 | -4 | 7 | 0
Cc1ccc(NCc2n[nH]c(=S)n2Cc2ccccc2)cc1Cl | -3 | 19 | -0.73 | -72 | /
O=C(CCS(=O)(=O)c1ccccc1)Nc1ncc([N+](=O)[O-])s1 | -1 | 99* | / | 24 | 0
CCCCn1c(NS(=O)(=O)c2ccccc2)c(S(=O)(=O)c2ccc(C)cc2)c2nc3ccccc3nc21 | -4 | 2 | -7.1* | -14 | 0
SMILES | H9c2 protect | Calb FLC | Cl transport mod | PHOSPHO1 inh | Efflux pump mplx
Cc1cnc(NC(=O)C2(C)CCN2C(=O)C(C)C)s1 (centres undefined) | 0 | / | / | / | /
CSc1ncccc1C(=O)Nc1ccc(S(=O)(=O)NC2=NCCCCC2)cc1 | -5 | -7 | 1.8 | 32 | 0
CC1(C)CC(=O)C(N=Nc2cc(Cl)c(Cl)c(Cl)c2)=C(O)C1 | 2 | 6 | -1.8 | 3 | 0
NC(=O)c1ccc(SCC(=O)OCC(=O)NCc2ccco2)c([N+](=O)[O-])c1 | -4 | / | / | / | 0
Cc1ccc(N2CC(C(=O)OCc3ccccc3)CC2=O)cc1 (centres undefined) | 7 | -12 | -4.3* | -15 | 0
CC(C)(C(=O)N1CCC1(C)C(=O)Nc1ccccc1Br)c1ccccc1 (centres undefined) | 0 | / | / | / | /
Cc1csc(=O)n1CCC(=O)OC(C)C(=O)NCc1ccccc1 (centres undefined) | 0 | / | / | / | 0
CC(=O)OCC12COC3c4ccccc4OC(C)(CC1C)C3C2C (centres undefined) | -4 | 106* | 0.68 | 15 | 0
CC(C)(CNC(=O)c1cc2ccccc2o1)N1CCOCC1 | -3 | -5 | 0.67 | 68* | 0
O=C(CN1CCN(c2ccccc2F)CC1)c1ccc(O)c(O)c1 | 53* | 6 | / | 15 | 0
CNCc1ccccc1Sc1ccc(O)c(O)c1 | -21 | 107* | -0.33 | -5 | 0
Cc1ccccc1NC(=O)NCCc1nc2ccccc2[nH]1 | 0 | 1 | 0.11 | -31 | 0
Cc1ccc(-c2cn(-c3ccccc3)c3[n+]2CCCS3)cc1 | -26 | 99*! | 0.17 | 9 | 0
CC(C)Cc1nnc(NC(=O)CCC(=O)N2CCN(c3ccc(Cl)cc3)CC2)s1 | 4 | 23 | / | 15 | 0
Cc1csc(NC(C)c2nc3cc(C(F)(F)F)ccc3n2CCCO)n1 (centres undefined) | -5 | -12 | / | / | /
CN1CCC(NC(=O)c2cc(-c3cccc(Br)c3)nc3ccccc23)CC1 | -9 | 17 | / | 48 | 0
CC(C)CC(c1nnnn1CC1CCCO1)N1CCN(c2nc3ccccc3s2)CC1 (centres undefined) | 8 | -16 | -1.6 | 2 | /
Cc1cc(N2C(=O)C(O)=C(C(=O)c3ccc(C)o3)C2c2cccs2)no1 (centres undefined) | 16 | -1 | -3* | -8 | 0
COc1ccc(-c2n[nH]c(=S)n2CC(C)C)cc1 | -5 | 5 | 1.2 | 97* | 0
CC1C(=O)OC(c2ccc(Br)cc2)C(C)(C)C1=O (centres undefined) | 14 | -7 | / | 33 | 0
O=C(COc1cccnc1[N+](=O)[O-])Nc1ccc(F)cc1 | 2 | / | / | / | 0
Cc1ccc(N/N=C/c2ccncc2)cc1 | -5 | 100* | / | 48 | 0
COc1ccc(S(=O)(=O)n2cccc2)cc1OC | 6 | 3 | / | 21 | 0
Cc1nc2cc(Cl)ccc2n1CCO | 5 | 2 | / | 33 | 0
CCc1nc(SCC(=O)N2c3ccccc3CC2C)c2c(C)c(C)sc2n1 (centres undefined) | -5 | -1 | -1.3 | 58 | 0
SMILES | H9c2 protect | Calb FLC | Cl transport mod | PHOSPHO1 inh | Efflux pump mplx
Cn1cc(S(=O)(=O)NC[C@H]2O[C@@H](n3ccc(=O)[nH]c3=O)[C@H](O)[C@@H]2O)cn1 | -6 | / | / | / | /
CCOC(=O)N1CCN(c2ccc(O)cc2)CC1 | 2 | -23 | 0.28 | 63* | 0
C[C@@H](NC(=O)c1nc[nH]c1C(=O)NCc1ccc(CNC(=O)OC(C)(C)C)cc1)c1ccccc1 | -8 | / | / | / | 0
O=C(CCNC(=O)C1CCN(S(=O)(=O)c2ccccc2)CC1)NCc1ccc(Cl)c(Cl)c1 | -1 | -1 | / | -12 | 0
CCCc1ccc(C(=O)NNc2cccc(C)c2)cc1 | -7 | 97* | -0.43 | 19 | 0
Cc1cccc(NC(c2ccc(C)s2)c2ccc3ccc(C)nc3c2O)n1 (centres undefined) | 91* | 11 | -1.8 | -19 | 0
Cc1ccc(CN(C)C(=O)COC(=O)CSc2ccc(C(N)=O)cc2[N+](=O)[O-])cc1 | 58* | / | / | / | 0
O=C1[C@H]2[C@@H](c3ccc(C(F)(F)F)cc3)N[C@]3(CCCN(Cc4ccc(F)cc4)C3=O)[C@H]2C(=O)N1Cc1ccccc1 | 67* | / | / | / | /
Nc1cccc2c(O)cccc12 | -12 | -6 | / | / | 0
CCCCCCCCN1N=N[C@H]2[C@H]1[C@@H]1C[C@H]2N(C(=O)OC(C)(C)C)O1 | -16 | / | / | / | 0

Source: PubChem BioAssay
